# Screens (PubChem)
# Only some compounds are listed: those with a hit (about 5.7% of all), similar ones and a draw of the others.
# hcDAF12 agonist – H. contortus DAF-12 nuclear receptor activators, primary screen, cell-based, luminescence, HEK293, lit1-tk-luc reporter. HEK293 hcDAF-12 lit1-tk-luc reporter; 0% DMSO, 100% Δ7-dafachronic acid. AID 652067, 2013. hit rate 1.4% among 370,000. activation, % at 6.8 µM;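 active means activation above the mean of all tested compounds plus 3 SD, cut at about 5.5% in these data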;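 further: 100% = response to 3 µM Δ7-dafachronic acid high control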
# ssDAF-12 act – S. stercoralis DAF-12 nuclear receptor activators, primary screen, cell-based, luminescence, HEK293, GRIP1 co-expression, lit1-tk-luc; Nuclear hormone receptor DAF-12 (Strongyloides stercoralis); HEK293 ssDAF-12/GRIP1 lit1-tk-luc reporter; % of 3 µM dafachronic acid response; activation, % at 6.8 µM; hit rate 1% among 370,000; AID 652126, 2013;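 active means activation above the mean over all tested compounds plus 3 SD, cut at about 0.9% in these data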;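 further: 0% = DMSO-only wells and 100% = 3 µM delta7-dafachronic acid wells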
# AHR act – AHR activators, primary screen, cell-based, luminescence, luciferase reporter, human; Aryl hydrocarbon receptor (Homo sapiens), P35869; AHR-responsive luciferase reporter cells; activation, % at 5 µM; hit rate 2.5% among 320,000; AID 2796, 2010; in the data active means activation above about 47%;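 further: 0% = vehicle wells and 100% = reference agonist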
# Target sequence (P35869 whole entry, looked up): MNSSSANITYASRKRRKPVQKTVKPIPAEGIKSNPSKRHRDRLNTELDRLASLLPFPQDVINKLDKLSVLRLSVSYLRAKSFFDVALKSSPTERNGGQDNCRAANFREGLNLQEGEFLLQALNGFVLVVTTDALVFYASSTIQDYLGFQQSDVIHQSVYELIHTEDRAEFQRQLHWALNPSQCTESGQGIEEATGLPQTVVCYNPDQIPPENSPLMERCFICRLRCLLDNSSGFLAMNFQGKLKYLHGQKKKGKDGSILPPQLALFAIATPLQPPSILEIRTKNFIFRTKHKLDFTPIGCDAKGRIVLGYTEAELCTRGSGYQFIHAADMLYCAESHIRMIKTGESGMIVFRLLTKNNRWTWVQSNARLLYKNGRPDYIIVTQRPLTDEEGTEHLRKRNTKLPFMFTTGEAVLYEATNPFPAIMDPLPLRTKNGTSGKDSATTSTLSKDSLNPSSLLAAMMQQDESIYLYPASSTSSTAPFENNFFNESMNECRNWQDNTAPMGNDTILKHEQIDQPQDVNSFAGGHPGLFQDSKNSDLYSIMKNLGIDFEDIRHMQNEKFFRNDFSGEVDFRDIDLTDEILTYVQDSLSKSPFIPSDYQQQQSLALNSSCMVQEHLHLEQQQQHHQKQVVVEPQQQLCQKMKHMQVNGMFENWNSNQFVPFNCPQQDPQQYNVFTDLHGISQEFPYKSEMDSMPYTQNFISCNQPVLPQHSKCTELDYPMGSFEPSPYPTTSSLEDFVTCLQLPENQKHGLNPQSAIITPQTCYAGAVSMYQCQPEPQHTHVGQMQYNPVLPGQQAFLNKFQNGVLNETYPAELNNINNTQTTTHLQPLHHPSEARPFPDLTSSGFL
# hgDAF12 agonist – H. glycines DAF-12 receptor agonists, primary screen, cell-based, luminescence, HEK293, GAL4 fusion, UAS-luciferase; hit rate 1.8% among 370,000; Nuclear hormone receptor DAF-12 (Heterodera glycines), GAL4 fusion; activation, % at 6.8 µM; AID 687014, 2013; HEK293 GAL4-hgDAF12 UAS-luciferase reporter, agonist luminescence; normalized to butyrate control;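 active means activation above a cutoff set at the mean of all screened compounds plus 3 SD, cut at about 10% in these data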;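 further: 0% = DMSO wells and 100% = sodium butyrate wells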
# DAX1 inh-1 – DAX1 (NR0B1) inhibitors on StAR promoter, primary screen, cell-based, luminescence, SF-1 (NR5A1), full-length DAX-1; HEK293T StAR-luciferase reporter, SF-1/DAX-1 repression relief; inhibition, % at 6.8 µM; hit rate 1.1% among 370,000; AID 652010, 2013;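 active means inhibition above the mean over all tested compounds plus 3 SD, cut at about 3.6% in these data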;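 further: 0% = DAX-1 cells with DMSO and 100% = cells lacking DAX-1 with DMSO; higher inhibition means more luminescence from relief of DAX-1 repression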
# DAX1 inh-2 – DAX1 (NR0B1) inhibitors, primary screen, cell-based, HEK293, Gal4-DAX1, luciferase luminescence | Nuclear receptor subfamily 0 group B member 1 (Homo sapiens), P51843 | HEK293 Gal4-DAX1 luciferase reporter | inhibition, % at 6.75 µM | hit rate 0.99% among 340,000 | AID 504766, 2011;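 active means inhibition above the mean over all tested compounds plus 3 SD, cut at about 4.2% in these data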;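 further: 0% = DAX1-transfected cells with DMSO and 100% = empty-vector control cells with DMSO; inhibition shows as a rise in luminescence from relieved DAX1 repression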
# * = called active by the depositor; x = no result shown.
SMILES,hcDAF12 agonist,ssDAF-12 act,AHR act,hgDAF12 agonist,DAX1 inh-1,DAX1 inh-2
CSc1ccccc1OCc1cc(C(=O)N(C)Cc2nonc2C)no1,1.9,-0.9,18.9,3.3,4.0*,1.5
COc1ccccc1NC(=O)CCC(=O)N/N=C(/C)c1ccc(C)cc1,0.7,-0.8,0.3,-1.1,-0.1,8.4*
NC(=S)NNc1ccnc2cc(Cl)ccc12,-1.6,-1.5,4.1,4.2,-1.0,-0.1
CCC(C)Nc1nc(C)nc2c1nnn2Cc1ccccc1 (centres undefined),-2.5,-0.8,x,-1.9,0.6,x
CCCCc1nc2sc3c(=O)n(N)cnc3c2c2c1CCC2,-0.3,-1.6,2.5,1.1,-0.1,1.5
O=C(C[C@@H]1C/C=C/CCCC(=O)O[C@H](c2ccccc2)CNC1=O)N[C@H](CO)Cc1ccccc1,-0.4,-1.0,-0.6,-0.5,0.2,0.0
CN(C(=O)CSc1nnc(-c2cccs2)n1N)c1ccccc1,0.4,-1.0,0.0,-0.9,0.0,0.2
O=C1CC[C@@H]2CC3(C[C@@H]4CCN1[C@H]24)Nc1ccccc1NC3=NC1CCCCC1 (some centres undefined),-1.3,-1.0,x,1.5,-0.1,5.2*
C=CCN(CC=C)S(=O)(=O)c1ccc(NC(=S)NC(=O)C2CC2)cc1,-1.8,-1.7,4.8,-1.5,-3.2,-0.4
NNC(=O)c1ccc(COc2cccc3ccccc23)o1,0.4,-0.7,68.8*,0.3,0.2,3.9
CCN(C)c1ccc(/C=N\n2nnnc2N)cc1,-0.2,-0.5,30.7,12.5*,-1.2,0.6
Cc1cc(-n2c(SCc3ccccc3F)nc3n[nH]c(C)c3c2=N)ccc1Cl,-1.7,-2.6,55.5*,-1.9,-0.3,0.3
COc1ccc(-c2nc3ccc([N+](=O)[O-])cc3o2)cc1,0.3,-1.0,-3.0,7.3,1.1,3.0
CN(Cc1ccc(C(C)(C)C)cc1)C(=O)C1CCN(C(=O)Nc2ccccc2)CC1,-2.7,-1.4,-2.7,-3.4,-2.1,7.6*
O=C(C1=NN[C@@H]2C(=O)N(c3cccc(C(F)(F)F)c3)C(=O)[C@H]12)c1cnccn1,0.4,-0.8,23.6,0.1,0.3,7.3*
Cc1cccc(NC(=O)c2ccc(S(=O)(=O)N3CCC(C)CC3)cc2)n1,-2.7,-0.9,4.0,-5.5,-2.5,-1.3
OCc1ccc2c(c1)c(-c1ccc3c(c1)OCCO3)c(-c1ccccc1)n2-c1ccccc1,2.1,0.4,22.4,-1.0,0.0,4.4*
CCSc1nc2sc3c(c2c(=O)[nH]1)CCc1ccccc1-3,4.9,-0.9,56.6*,0.8,0.6,-0.9
CNC(C)C#Cc1ccc2c(=O)c3c(OC)cccc3oc2c1 (centres undefined),x,x,96.9*,x,x,x
CN(C(=O)CC1C(=O)NCCN1Cc1ccccc1C(F)(F)F)C1CCOCC1 (centres undefined),2.6,-1.0,0.5,0.6,-0.1,-0.2
COc1ccc(C2=CC(=O)C[C@H](c3ccc4c(c3)OCO4)C2)cn1,1.9,-0.9,29.4,-2.6,-0.5,-0.5
Cc1ccccc1OCC(=O)NNC(=O)CSc1nc(N)cc(N)n1,1.1,-0.7,5.0,3.3,-0.1,0.4
CN(CC(=O)Nc1cccc(F)c1)C(=O)c1ccc(S(=O)(=O)N2CCCC2)cc1,-0.5,-0.7,0.0,-0.9,-0.7,1.3
Cn1cc(C=CC(=O)O)c2nccnc21,4.1,1.3*,x,1.9,0.0,0.3
CN(C)C(=O)C12CCC(C)(C(=O)C1Br)C2(C)C (centres undefined),0.3,1.0*,-1.9,0.5,-0.5,-0.8
SMILES,hcDAF12 agonist,ssDAF-12 act,AHR act,hgDAF12 agonist,DAX1 inh-1,DAX1 inh-2
FC(F)(F)c1nnc2ccc(NCc3cccnc3)nn12,-1.9,-1.4,-2.0,-2.6,-0.4,7.9*
CCCCn1c(N)c(N(CC)C(=O)c2ccco2)c(=O)[nH]c1=O,-0.2,-1.3,-0.6,0.7,1.6,0.2
O=S(=O)(NC1CCCCC1)c1ccc(Cl)nc1,0.4,-1.8,-1.6,-2.1,-0.5,-1.1
Cc1cccc(N=CC=C2OC(C)(C)C(C)(C)O2)c1,-0.1,-0.5,3.2,3.7,0.4,-0.1
Nc1c(C(=O)N/N=C/c2ccccc2Cl)oc2nc(-c3ccccc3)cc(-c3ccco3)c12,0.9,-0.1,49.9*,1.1,-0.8,x
COc1ccc2oc(=N)c(C(=O)Nc3ccc(F)cc3)cc2c1,0.5,-0.3,3.2,-0.9,0.1,-0.7
CCn1ncc(Br)c1C(=O)Nc1ccccc1OC,-1.2,-1.0,49.5*,0.5,-0.6,1.1
C=CCn1c(SCC(=O)N2CC(C)OC(C)C2)nnc1-c1ccncc1 (centres undefined),-0.6,-0.6,0.3,-1.0,-1.5,-0.4
Cc1cc(C=NCCCO)c(C)n1-c1cc(Cl)ccc1Cl,-1.6,-2.0,x,-1.5,0.3,-0.5
Cc1ccccc1NC(=O)c1cnn(-c2ccccc2)c1C,1.2,0.6,-1.8,12.2*,0.6,3.6
Cc1cccnc1NC(=O)c1ccc(S(=O)(=O)NCc2ccco2)cc1,-0.6,0.4,4.4,-0.1,1.2,1.1
NS(=O)(=O)c1ccc(CCNC(=O)c2ccc3c(c2)OCO3)cc1,-0.9,0.0,-1.3,2.1,-0.4,0.5
COc1ccc(CC(=O)OCC(=O)NCc2ccc3c(c2)OCO3)cc1OC,0.2,-0.9,0.0,0.1,-1.0,0.6
CCOc1cc(/C=N/NC(=O)C(=O)Nc2cc(Cl)ccc2C)ccc1O,-2.6,-1.8,42.9,-1.2,-0.1,-0.9
O=C(O)CCc1ccc(S(=O)(=O)Nc2ccccc2C(=O)NCCc2ccccc2)cc1,5.3,1.0*,25.7,9.6,0.9,0.7
CCC(C(=O)Nc1c(C)cccc1C)n1c(-c2ccc(=O)[nH]c2)nc2ccccc21 (centres undefined),4.8,1.5*,x,1.4,0.8,x
CCOC(=O)c1cccc(NC(=O)CN(C)S(=O)(=O)c2cc(OC)ccc2OC)c1,-2.9,-1.3,x,0.8,-0.7,x
